The values that follow come from article PMC5540273 (PLoS ONE, 2017).

Holding throughout (details): concentration: 1 μM, replicates: in singlicate; n = 1
The test system of assay [1] is T1, MINK.
T1 construct: gene MINK1

Assay [2] has as its system MKK7.
For assay [3], the system named is MKNK1.
The subject of assay [4] is MKNK2.
The subject of assay [5] is T2, MLCK.
T2 construct: gene MYLK3

The test system of assay [6] is T3, MLK1.
T3 construct: gene MAP3K9

For assay [7], the system named is MLK2.
Assay [8] deals with MLK3.
Assay [9] deals with MRCKA.
In assay [10] the test system is T4, MRCKB.
T4 construct: gene CDC42BPB
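Further: KINOMEscan kinase panel screen.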

Consider `Nc1nccc(-c2c(-c3ccc(F)cc3)ncn2C2CCN(Cc3ccccc3)CC2)n1` [SB-219980], for which the “%Inh” value turned out to be 32% in assay [1]; 0% in assay [2]; 0% in assay [3]; 0% in assay [4]; 5% in [5]; 11% in assay [6]. Besides, the “%Inh” value in [7] was determined as 8%; in assay [8] it was 0%; in [9] it was 0%; in assay [10], 20%.

Consider `Cc1ccc(NC(=O)Nc2ccc(Cl)c(C(F)(F)F)c2)cc1-c1ccc(C(=O)Nc2ccncc2)cc1` [GSK1398470], for which the “%Inh” value in assay [1] was 20%; in assay [2], 0%; in assay [3], 3%; in assay [4], 0%; in assay [5] it was 0%; in [6], 10%. Moreover, the “%Inh” value in assay [7] is listed as 36%; in assay [8], 17%; in assay [9], 1%; in assay [10] it was 5%.

`CC[C@@H]1CO[C@H](C(=O)Nc2ccccc2)CN1c1cc(-c2ccc3c(N)n[nH]c3c2)nc(NC)n1` [GSK2376236]: the “%Inh” value in [1] came to 0%; in assay [2] it was 0%; in assay [3] it was 6%; in assay [4] it was 0%; in assay [5], 0%; in assay [6], 0%. In addition, the “%Inh” value in [7] was 0%; in assay [8] it was 14%; in assay [9], 14%; in assay [10], 0%.

With `COc1ccc(CSc2nnc(-c3ccc4c(c3)CCO4)o2)cc1`, the “%Inh” value in [1], in [2], in assay [3], in assay [4], in assay [5] and in assay [6] was 0% each time. The “%Inh” value was 15% in assay [7], 0% in [8], 0% in assay [9] and 0% in assay [10].

For `Nc1ncnc2occ(-c3ccc4c(c3)CCN4C(=O)Cc3cc(F)ccc3F)c12` [GSK2645446], the “%Inh” value in [1], in assay [2], in assay [3], in [4], in assay [5] and in assay [6] was 0% each time. For the same compound, the “%Inh” value in assay [7] is 10%; in [8], 6%; in assay [9], 22%; in assay [10], 0%.

`CCn1c(-c2ccccc2)nc2cnccc21` [SB-733416]: the “%Inh” value in assay [1] is recorded as 0%; in assay [2], 16%; in assay [3], 25%; in assay [4], 28%; in assay [5], 0%; in [6], 0%. Also, the “%Inh” value in assay [7] is given as 3%; in [8] it was 7%; in assay [9], 0%; in assay [10], 14%.

For `COc1ccc(Nc2nccc(N3CCC(NC(=O)c4cc5ccccc5s4)C3)n2)cc1` (centres unmarked) [GSK1379738], the “%Inh” value in assay [1] amounted to 0%; in assay [2] it was 26%; in assay [3], 22%; in assay [4], 11%; in [5] it was 0%; in assay [6], 0%. Also, the “%Inh” value in assay [7] is listed as 0%; in assay [8], 0%; in assay [9], 12%; in assay [10], 0%.

For `Cc1cnc(N)c(/C=C/c2cncc(C(=O)NCCc3ccc(Cl)cc3Cl)c2)c1.Cl` [GSK190937], the “%Inh” value is 4% in assay [1]; 0% in [2]; 0% in [3]; 2% in [4]; 6% in assay [5]; 0% in [6]. Moreover, the “%Inh” value in [7] amounted to 0%; in [8], 0%; in assay [9] it was 5%; in [10], 2%.

As for `O=c1cc(N2CCOCC2)nc2n(Cc3cccc(Cl)c3Cl)c3ccccc3n12` [GSK2299009], the “%Inh” value amounted to 5% in [1]; 28% in assay [2]; 10% in assay [3]; 8% in assay [4]; 16% in [5]; 0% in [6]. The “%Inh” value in [7] worked out at 32%; in [8], 36%; in [9], 24%; in assay [10] it was 14%.

Consider `CNc1nc(-c2ccc3c(N)n[nH]c3c2)cc(N2C[C@@H](C(=O)Nc3ccccc3)CC[C@H]2C)n1` [GSK2298859], for which the “%Inh” value in [1], in assay [2], in assay [3], in assay [4], in assay [5] and in assay [6] was 0% throughout. Also, the “%Inh” value amounted to 0% in assay [7], 28% in assay [8], 10% in [9] and 0% in assay [10].

For the compound `CN1c2ccc(-c3ccc(C(N)=O)cc3)cc2-c2[nH]ncc2S1(=O)=O`, the “%Inh” value in assay [1] was 53%; in assay [2], 3%; in [3], 0%; in [4] it was 0%; in [5], 0%; in assay [6], 19%. The “%Inh” value in [7] is 26%; in assay [8], 3%; in assay [9] it was 0%; in assay [10], 3%.

Consider `O=C(Nc1n[nH]c2nc(-c3cccs3)c(Br)cc12)C1CCCC1` [SB-743341], for which the “%Inh” value stood at 8% in assay [1]; 12% in [2]; 23% in [3]; 67% in [4]; 86% in assay [5]; 0% in [6]. Besides, the “%Inh” value in [7] is reported as 38%; in assay [8], 19%; in assay [9], 0%; in [10] it was 0%.

In the case of `c1ccc(-c2ccnc3[nH]ccc23)cc1` [SB-693578], the “%Inh” value is given as 19% in assay [1]; 0% in assay [2]; 0% in assay [3]; 25% in [4]; 0% in [5]; 0% in assay [6]. The “%Inh” value in assay [7] turned out to be 0%; in assay [8] it was 0%; in [9], 15%; in assay [10], 0%.

With `Nc1cccc(-c2ccc3c(N)n[nH]c3c2)n1` [GSK2192730], the “%Inh” value stood at 50% in [1]; 0% in assay [2]; 13% in [3]; 61% in assay [4]; 76% in assay [5]; 0% in [6]. The “%Inh” value in [7], in assay [8], in [9] and in assay [10] was 0% in each case.

`Cc1cccc2c(-c3ccncn3)c(-c3ccc(F)cc3)nn12` [GW515532]: the “%Inh” value in assay [1] was 0%; in assay [2], 0%; in assay [3] it was 0%; in assay [4], 3%; in assay [5], 0%; in assay [6] it was 0%. Further, the “%Inh” value in assay [7] is 28%; in assay [8] it was 4%; in [9], 0%; in [10] it was 0%.

Regarding `COc1cccc(NC(=O)Nc2ccc(C)c(-c3ccc(C(=O)Nc4ccncc4)cc3)c2)c1` [GSK1398474], the “%Inh” value in [1] is given as 6%; in [2], 14%; in [3], 4%; in assay [4], 24%; in assay [5], 6%; in assay [6] it was 10%. Also, the “%Inh” value was 14% in assay [7], 31% in assay [8], 13% in assay [9] and 3% in assay [10].

`Cc1ccc(NC(=O)Nc2ccccc2)cc1-c1ccc(C(=O)Nc2ccncc2)cc1` [GSK1398471]: the “%Inh” value in assay [1] was 3%; in assay [2], 23%; in assay [3] it was 3%; in assay [4], 0%; in assay [5], 0%; in [6], 0%. For the same compound, the “%Inh” value in assay [7] is on record as 0%; in assay [8], 4%; in [9], 5%; in [10], 24%.
